Shown is part of a subset that was picked to be rich in hits.
ROCK2 blocker: blocks human Rho kinase 2 activity | O75116 | purified ROCK2, Kinase-Glo ATP depletion luminescence | inhibition, % at 6 µM | 60,000 tested, 0.35% active;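 active = inhibition above the screen-wide mean inhibition plus 3 SD, cut at about 18% in these data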;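 also: plate controls were DMSO wells for no effect and Y-27632 control wells after no-enzyme background subtraction for full effect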
D1 allo mod: allosterically modulates the human D1 dopamine receptor; P21728; B-score at 10 µM; HEK293 D1, CRE-luciferase, dopamine EC30 potentiation; actives deviate in either direction; 58,000 tested, 5.9% active;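 active = luminescence count or its row- and column-corrected plate score outside the 99.7% band of the plate's sample wells, on either side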
PKA inh: PKA (human) kinase inhibition | P17612 | 65,000 tested, 0.1% active | PKA Kemptide phosphorylation, Kinase-Glo ATP luminescence | inhibition, % at 6 µM | AID 524;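 active = inhibition above the screen-wide mean inhibition plus 3 SD, cut at about 21% in these data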
hDAT+cocaine: changed human dopamine transporter uptake under cocaine IC80; Q01959; 110,000 tested, 1.3% active; B-score at 10 µM; LLC-PK1 hDAT cells, [14C]-dopamine uptake with cocaine IC80; actives deviate in either direction;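 active = Z score or B-score, a plate-position-corrected score, falls beyond the plate's 99.7% confidence bounds, in either direction; inactive = both scores lie inside the 99.7% bounds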;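 also: scored against the spread of the other compound wells on the same plate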
Target sequence (Q01959 whole entry, looked up): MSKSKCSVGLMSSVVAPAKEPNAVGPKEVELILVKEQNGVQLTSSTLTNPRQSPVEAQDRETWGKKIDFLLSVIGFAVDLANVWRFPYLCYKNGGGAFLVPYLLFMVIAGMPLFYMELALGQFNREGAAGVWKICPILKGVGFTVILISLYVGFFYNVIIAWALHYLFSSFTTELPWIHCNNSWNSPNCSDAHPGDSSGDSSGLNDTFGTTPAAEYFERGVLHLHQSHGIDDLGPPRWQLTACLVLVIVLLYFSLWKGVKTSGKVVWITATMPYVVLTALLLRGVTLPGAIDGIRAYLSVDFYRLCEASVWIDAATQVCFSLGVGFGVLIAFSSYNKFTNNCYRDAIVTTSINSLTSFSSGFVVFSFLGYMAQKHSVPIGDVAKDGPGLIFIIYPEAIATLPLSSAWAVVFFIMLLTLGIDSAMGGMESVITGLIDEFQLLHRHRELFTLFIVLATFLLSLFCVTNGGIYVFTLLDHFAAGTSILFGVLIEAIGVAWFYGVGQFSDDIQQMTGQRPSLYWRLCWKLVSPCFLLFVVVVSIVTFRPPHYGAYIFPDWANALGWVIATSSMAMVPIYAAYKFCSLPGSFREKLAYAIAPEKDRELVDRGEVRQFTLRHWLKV
* = called active by the depositor; x = no result given; ! = not confirmed by another sample.

SMILES	ROCK2 blocker	D1 allo mod	PKA inh	hDAT+cocaine
CCN(CC)c1ccc(NC(=O)c2ccccc2F)cc1	-3	-5*	11	1
O=C(Nc1ncc2c(n1)CC(c1ccccc1)CC2=O)c1ccco1 (stereo not given)	-3	-1.2	0	-1
O=c1ncc(F)c[nH]1	x	x	x	-0.36
Cc1cccc(-c2noc(CN(C(=O)c3ccc4c(c3)OCO4)C(C)C)n2)c1	3	-0.019	6	0.57
CCCN(CCC)CCNC(=O)C1CCCN(S(=O)(=O)c2ccc3c(c2)oc(=O)n3C)C1 (stereo not given)	-3	-3.1*	5	-0.77
C#Cc1ccc([C@H]2C=C(C(=O)NCc3nc4ccccc4[nH]3)O[C@@H](OCC)[C@@H]2CCCO)cc1	x	x	x	4.2*
COC(=O)NC(=S)Nc1ccc(Oc2ccc(Cl)cc2Cl)c(Cl)c1	x	x	x	-0.16
CCOC(=O)c1[nH]c(C)c(C(=O)NCCCN2CCOCC2)c1C	5	-0.53	3	-5*
CCOC(=O)c1c(NC(=O)CSc2nnc(CNC(=O)c3ccco3)n2C)sc2c1CCC2	x	x	7	0.42
CC1=CC(C)(C)N(S(=O)(=O)c2ccc(C)cc2)c2cc(C)ccc21	x	x	x	-2*
N#Cc1c(NC(=O)c2nc3ncccn3n2)sc2c1CCCCC2	-3	-4.3*	4	0.55
COn1c(SCc2ccc(C)cc2C)nc2ccccc2c1=O	x	x	x	-0.21
COc1ccc(C2SCC(=O)N2CC23CC4CC(CC(C4)C2)C3)cc1 (stereo not given)	x	x	x	0.024
O=C(Nc1ccc(Cl)c(Cl)c1)N(CCCN1CCOCC1)Cc1cccs1	x	x	x	-1.4
CCOc1c(C)cc(-c2ncccc2O)cc1C	0	-0.92	8	-7.9*!
CC(=O)NC1CCCN(O)C(=O)/C=C(\C)CCOC(=O)C(NC(C)=O)CCCN(O)C(=O)/C=C(\C)CCOC(=O)C(NC(C)=O)CCCN(O)C(=O)/C=C(\C)CCOC1=O (stereo not given)	x	x	x	-0.09
Cc1ccc(-c2cc(C(F)F)n3ncc(C(=O)N4CCN(c5ccccn5)CC4)c3n2)cc1	-9	2.8	-3	0.88
NC(=O)c1ccsc1NC(=O)CSc1ccccc1F	-3	-3.5*	0	-0.84
CCN(CC)c1ccc(NC(=O)c2cc(Cl)ccc2OC)cc1	x	x	x	1.1
C=CCn1c(CSCc2ccc(Cl)cc2)nnc1SCC(=O)NCc1ccccc1	x	x	x	2
CC(=O)Nc1ccc(S(=O)(=O)Nc2nc(C)cc(-n3nc(C)cc3C)n2)cc1	0	-0.013	-2	-0.44
C=CCn1c(SCc2nc(N)nc(N(C)C)n2)nnc1-c1cccnc1	1	-6*	0	x
Cn1c(=O)c(=O)n(C)c2cc(S(=O)(=O)Nc3ccc4c(c3)OCCO4)ccc21	1	-5.7*	0	-0.038
CC1(C)CC[C@]2(C(=O)O)CC[C@]3(C)C(=CC[C@@H]4[C@@]5(C)CC[C@H](O)C(C)(C)[C@@H]5CC[C@]43C)[C@@H]2C1	x	x	x	-0.031
COc1ccc(S(=O)(=O)N2CCC(C(=O)N3CCCCCC3)CC2)cc1	5	0.16	13	0.03
SMILES	ROCK2 blocker	D1 allo mod	PKA inh	hDAT+cocaine
CCOC(=O)c1c(C)n(C)c2ccc(OCC(O)Cn3nc(C)c(Br)c3C)cc12 (stereo not given)	5	0.093	8	-8.5*
Cn1c(=O)c2c(SCC(=O)N3CCC(Cc4ccccc4)CC3)nc(C3CC3)nc2n(C)c1=O	2	-5.7*	3	x
COc1ccc(-c2nnc(SCc3c(C)noc3C)n2N)cc1OC	x	x	x	0.4
COc1ccccc1N1CCN(C(=O)CCNS(=O)(=O)c2ccc(Br)s2)CC1	5	-0.52	12	-3.9*
COc1ccc(CCN2C(=S)NC3CC2(C)Oc2ccc([N+](=O)[O-])cc23)cc1OC (stereo not given)	x	x	x	-0.57
Cc1cc(C)c2nc(N3CCC(C(=O)N4CCN(C(=O)c5ccco5)CC4)CC3)sc2c1	x	x	x	3.7*
OCC[C@H]1C[C@@H](O)[C@H](O)[C@@]2(CCCO2)O1	x	x	x	-1.7
C/C=C/Cn1c(SC)nc2c1c(=O)[nH]c(=O)n2C	-6	-0.78	8	-0.58
COc1ccc(-c2ncc3ccccn23)cc1	4	-0.06	6	-0.24
CC(Oc1ccc(Cl)cc1Cl)C(=O)N/N=C1\CCCc2ccccc21 (stereo not given)	x	x	x	-2.1
COCCN1Cc2cccc(C(=O)Nc3cc(C)cc(C)c3)c2C1=O	1	-0.075	9	1.8*
CC1=CCC(C(=O)O)(C(=O)N/N=C/c2cccs2)C(c2ccc([N+](=O)[O-])cc2)C1 (stereo not given)	x	x	x	0.53
Cc1ccc(F)c([C@H]2C3C=CCC(c4ccccc4)C3C(=O)N2Cc2ccccc2)c1 (stereo not given in full)	x	x	x	0.24
CCCCN(CC)Cc1ccc(CNC(=O)Nc2ccccc2)o1	x	x	x	-2.5*
O=S(=O)(c1cccc2cnccc12)N1CCCNCC1	x	-1.1	x	-0.17
Cc1ccc(OCCn2cc(/C(N)=N/O)c3ccccc32)cc1C	0	-3.1*	-1	0.11
Cc1ccc(N(CC(O)COCc2ccco2)S(=O)(=O)c2ccc(C)cc2)cc1 (stereo not given)	-2	0.0067	-3	2
COc1ccc(C2CC(=O)c3ccccc3O2)cc1 (stereo not given)	x	x	x	0.31
COc1ccccc1OCC(=O)c1[nH]c(C)c(C(C)=O)c1C	5	-0.12	4	1.2
CN(C)Cc1c(O)ccc2occ(C(=O)c3ccccc3)c12	8	0.5	13	0.66
CC(=O)OC1C([N+]2(C)CCCCC2)C[C@H]2C3CC[C@H]4C[C@H](OC(C)=O)C([N+]5(C)CCCCC5)CC4(C)[C@H]3CCC12C (stereo not given in full)	x	x	x	-0.92
COc1ccc(C(=O)c2coc3ccc(O)c(CN4CCCCC4)c23)cc1	5	-0.46	8	3.5*
COc1ccc(C(CC(=O)N2CCCC2)c2c(OC)cc(OC)c3c(-c4ccccc4)cc(=O)oc23)cc1 (stereo not given)	x	x	x	1.1
CCn1c2ccccc2c2nnc(SCN3C(=O)c4ccccc4C3=O)nc21	8	9.5*	12	x
O=C(CSCCO)Nc1ccc(C2CCCCC2)cc1	7	-1.3	13	3.1*
SMILES	ROCK2 blocker	D1 allo mod	PKA inh	hDAT+cocaine
O=C(NCc1cccnc1)c1cc(-c2ccccc2)on1	2	0.21	-3	3.6*
Cc1ccc(Nc2nc(Oc3ccc(OCc4ccccc4)nn3)nc(N3CCOCC3)n2)cc1	1	1.2	-3	-0.45
O=C(NCCc1csc(-c2cccnc2)n1)c1cccs1	-9	x	1	x
Cc1ccc(C)c(N2CCN(C(=O)CC3Sc4ccccc4NC3=O)CC2)c1 (stereo not given)	3	0.71	6	3.4*
COC(C/C=C/[C@@H](O)[C@H](C)OCc1ccccc1)OC	x	x	x	-0.0023
O=c1c2cc(N3CCOCC3)ccc2[nH]c(=S)n1CCCN1CCN(c2ccccc2F)CC1	x	-6.7*	-3	-0.32
O=C(Cn1c(NCCO)nc2ccccc21)c1ccc(Cl)cc1	5	2.2	6	-0.02
COc1ccc(C(=O)NC(=S)N2CCC(C)CC2)cc1	x	x	x	-7.9*
COC(C/C=C/C(=O)[C@H](C)OCc1ccccc1)OC	x	x	x	-0.29

Source: PubChem BioAssay
